Test results reported in PubChem BioAssay AID686971 (National Center for Advancing Translational Sciences (NCATS), 2013).
In all, about 360,000 compounds went through this assay and about 7,500 (2.1%) were called active. Entries that show only a call come without a potency. Another 8% or so got no clear call; they are omitted. Calls come from the whole dose curve; as a rule, active = well fitted cell-killing curve with a large enough effect; inconclusive = small, poorly fitted or top-dose-only effect, or effect the other way, or another doubt; inactive = no such curve, though single readings can be large or run the other way. The sample as a whole holds a higher share of actives than the screen did.

Assay: qHTS for induction of synthetic lethality in tumor cells producing 2HG: qHTS for the HT-1080-IDH1KD cell line
Conditions: HT-1080 IDH1 knockdown viability, ATP luminescence, 48 h; series mostly up to 46.1 µM
Summary of the method: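 Using the IDH1-knockdown HT-1080 line run in the same batch and compound series as the NT line, viability after 48 h at 37 °C was determined by CellTiter-Glo luminescence and expressed as % activity.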
Potency is the fitted concentration of half-maximal effect.

SMILES | Potency
O=C(CCCOc1ccc(Cl)cc1Cl)NNC(=O)C1CCC1 | inactive
O=C1C(=O)N(CC2COc3ccccc3O2)c2ccccc21 (stereo not given) | inactive
CCN1/C(=C/c2ccc3ccc(C)cc3[n+]2CC)Sc2ccccc21 | 20.6 µM (active)
CC1(C(=O)NCc2ccc3c(c2)OCO3)CCN1CCc1ccccc1 (stereo not given) | inactive
Cc1nccn1-c1ccc(NC(=O)[C@H]2O[C@@H](n3cnc4c(N)ncnc43)[C@H](O)[C@@H]2O)cc1 | inactive
Oc1ccc(/C=N/N(Cc2ccccc2)c2ccccc2)cc1 | 16.4 µM (active)
Cc1ccccc1C(=O)Nc1ccccc1NC(=O)c1ccccc1C | inactive
Nc1nc(CSc2nnnn2-c2ccccc2)nc(Nc2ccccc2)n1 | inactive
CCOC(=O)c1cc(-c2sc(NC(=O)c3ccccc3)nc2C)n(-c2ccc(Br)cc2)n1 | inactive
COc1ccc(C2Nc3ccc(NC(=O)COC(C)=O)cc3C(=O)N2Cc2ccccc2)cc1COc1ccc(NC(C)=O)cc1 (stereo not given) | inactive
O=C(NNC(=O)c1ccc(Cl)cc1Cl)c1cccs1 | inactive
C[C@H](CO)N1C[C@H](C)[C@@H](CN(C)S(=O)(=O)c2ccc(Oc3ccccc3)cc2)OCc2cn(nn2)CCCC1=O | inactive
Cc1ccc(S(=O)(=O)N2CCN(CC(=O)N/N=C/c3cc([N+](=O)[O-])ccc3Cl)CC2)cc1 | inactive
COc1ccc(COC[C@H](CC(C)C)N2CCN(C(=O)c3cccc(C(F)(F)F)c3)CCC2=O)cc1 | inactive
CCc1ccc(CNC(=O)C2CCN(c3nnc(C)c4c(C)n(-c5ccc(C)cc5)nc34)CC2)cc1 | 14.6 µM (active)
CC1CCCCC1NC(=O)/C(C#N)=C/C=C/c1ccccc1[N+](=O)[O-] (stereo not given) | 4.61 µM (active)
O=C1C=C(NS(=O)(=O)c2ccccc2)C(=O)c2ccccc21 | inactive
CCOC(=O)c1cc2cc(OC)ccc2n1C1CCN(C)CC1 | inactive
COCc1cccc(-c2csc(C(O)c3ccc(F)cc3)n2)c1 (stereo not given) | inactive
COc1ccc(CCNC(=S)N2CCN(S(=O)(=O)c3ccc(Cl)cc3)CC2)cc1 | inactive
C=C1c2c(Cl)ccc(O)c2C(O)=C2C(=O)[C@]3(O)C(O)=C(C(N)=O)C(=O)[C@@H](N(C)C)[C@@H]3[C@@H](O)C12 (stereo not given in full) | 18.4 µM (active)
CC1CC(NC(=S)N(C)C)CC(C)(C)C1 (stereo not given) | inactive
Brc1ccc(-c2noc(-c3ccccc3)n2)o1 | inactive
CCN(CC)CCCC(C)n1c2nc(=O)[nH]c(=O)c-2nc2cc(Cl)ccc21 (stereo not given) | 16.4 µM (active)
COc1ccc(S(=O)(=O)N(C)C)cc1NC(=O)COC(=O)c1n[nH]c2ccccc12 | inactive

SMILES | Potency
Cc1ccc([C@@H]2CC(=O)[C@@H]3CN(S(=O)(=O)c4ccc(C)cc4)[C@H](c4ccccc4F)C[C@@H]3N2S(=O)(=O)c2ccc(Cl)cc2)cc1 | inactive
O=C(COC(=O)Cc1ccc(Cl)cc1Cl)NCc1ccco1 | inactive
CC(C)n1c(-c2cccs2)nc2ccccc21 | inactive
CCCCNC(=O)C1CCCNC1=O (stereo not given) | inactive
CC1(C(=O)NS(=O)(=O)c2ccccc2)CCN1C(=O)Cc1ccc(-c2ccccc2)cc1 (stereo not given) | inactive
OC[C@@H]1CN(C2CCCC2)C[C@H](n2cnc3c(NC4CCC4)ncnc32)O1 | inactive
FC(F)(F)c1cccc(-c2nc3ccccc3n2C(c2ccccc2)c2nc3ccccc3[nH]2)c1 (stereo not given) | inactive
OC[C@@H]1CN(Cc2ccc(F)cc2)C[C@H](n2cnc3c(NC4CCCC4)ncnc32)O1 | inactive
CCCCN1C(=O)C(CC(=O)NC(c2ccccc2)c2ccccc2)CC(C(=O)N2CCOCC2)=C1C (stereo not given) | inactive
COc1cccc(CNc2nc(NCc3cccs3)nc3ccsc23)c1 | 23.1 µM (active)
O=C(O)C(=Cc1ccc([N+](=O)[O-])cc1)CCc1ccccc1 | inactive
COc1ccccc1CCNC(=O)C(=O)NCCC1CCCCN1S(=O)(=O)c1cccs1 (stereo not given) | inactive
COC(=O)C1=CN(Cc2ccc(OC)c(OC)c2)C=C(C(=O)OC)C1c1cccs1 | inactive
COc1ccc(C(=O)NCC(=O)N/N=C/c2ccc([N+](=O)[O-])o2)cc1OC | 14.6 µM (active)
CC(=O)NC(c1ccccc1)c1nc(-c2cccc(C(C)C)c2)cs1 (stereo not given) | inactive
CN(C)CCCn1c(=O)n(Cc2ccccc2)c(=O)c2c3c(sc21)CCCCC3 | 25.9 µM (active)
CC1(C(=O)NS(=O)(=O)c2ccccc2)CCN1C(=O)C/C=C/c1ccccc1 (stereo not given) | inactive
Cc1cc2nc(-c3ccc(F)cc3)c(Cc3ccsc3)n2c(C)c1Br | inactive
CCc1cc(C(=O)N(CC)CC(=O)Nc2c(F)cccc2F)sc1C | inactive
CSc1ccc(CN2CCC2(C)C(=O)Nc2ccc(C)c(O)c2)cc1 (stereo not given) | inactive
Cc1cn([C@H]2C[C@H](O)[C@@H](/C=C/C(=O)NCCCc3ccccc3)O2)c(=O)[nH]c1=O | inactive
c1ccc(Cn2nnc3c(NCC4CC4)ncnc32)cc1 | inactive
Cc1ccc(S(=O)(=O)N2CCCCC2)cc1NC(=O)CCNC(=O)c1ccccc1Cl | inactive
COc1ccc(-c2ccc(C(=O)NCCN3CCOCC3)c3occc23)c(C)c1 | 18.4 µM (active)
Clc1ccccc1Nc1nc(NCc2cccs2)nc2ccsc12 | inactive
